This passage reports growth results from PubChem BioAssay (NCI).

Molecules are shown by their SMILES. Compounds without any hit were thinned out: in the full panel of roughly 83,000, 20% have a hit.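 Percent growth is the endpoint: 0 to 100 indicates growth inhibition (40 means 60% inhibition), 0 means no net growth, and negative values indicate cell death.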 Values without a mark were called inactive. The source made the active and inactive calls. How the source made its calls: active means growth percent below 10; inactive means the rest.

Holding throughout (test): NCI-60 one-dose screen, 48 h (100 = growth as untreated, 0 = no growth, -100 = all killed)
Details in all cases: 10 µM unless noted

Test [1] has as its system HCT-15 colon.
For test [2], the system named is HT29 colon.
Test [3] deals with SNB-75 CNS.
Test [4] deals with SNB-19 CNS.
Test [5] has as its system U251 CNS.
Test [6] deals with PC-3 prostate.
Test [7] has as its system SK-MEL-5 melanoma.
Test [8] concerns UACC-62 melanoma.
The test system of test [9] is LOX IMVI melanoma.
Test [10] deals with SK-MEL-28 melanoma.
In test [11] the test system is SK-MEL-2 melanoma.
Test [12] deals with EKVX NSCLC.
In test [13] the test system is SN12C renal.
The subject of test [14] is UO-31 renal.
Test [15] concerns TK-10 renal.
The subject of test [16] is ACHN renal.
The subject of test [17] is CAKI-1 renal.
Test [18] deals with A498 renal.
The test system of test [19] is CCRF-CEM leukemia.
For test [20], the system named is MOLT-4 leukemia.

Take `COc1ccc(-c2ccccc2)cc1-c1c(Nc2cc(Cl)cc(Cl)c2O)c(=O)c1=O`: the growth in test [1] is 10.2%; in [2], 44.6%; in test [3] it was -8.42% (active); in test [4], 10.9%; in test [5], 6.59% (active); in test [6], 12.5%. The growth in [7] was -40.7% (active); in test [8], 10.6%; in test [9], 7.28% (active); in [10], 20%; in [11] it was -26.5% (active); in test [12], 10.2%. Moreover, the growth was 6.31% (active) in test [13]; 6.3% (active) in test [14]; 12.8% in test [15]; 3.24% (active) in test [16]; -12.6% (active) in [17]; -17.6% (active) in test [18]. Further, the growth in [19] was 19.5%; in test [20], 13.2%.
On to `COc1ccc(CCNC(=O)COc2cc3c(Nc4ccc(F)c(Cl)c4)ncnc3cc2OC)cc1OC`, for which the growth was 91.2% in [1]; 95.5% in [2]; 94.6% in [3]; 84.2% in [4]; 103% in test [5]; 92.1% in test [6]. In addition, the growth was 92.5% in test [7]; 95.7% in test [8]; 90.1% in test [9]; 98.4% in test [10]; 86.9% in [11]; 78.2% in [12]. Moreover, the growth in [13] is 85.2%; in [14], 46.8%; in [15], 37.4%; in test [16] it was 49%; in [17], 46.5%; in test [18] it was 55.6%. Further, the growth in test [19] is 100%; in test [20], 93.4%.
`Oc1ccccc1C=Nc1ccc(N2CCN(c3ccccc3)CC2)cc1`: the growth is 99.8% in test [1]; 99.5% in [2]; 79.9% in test [3]; 107% in test [4]; 99.9% in test [5]; 77.8% in [6]. Also, the growth was 97.2% in test [7]; 95.4% in test [8]; 98.5% in test [9]; 109% in test [10]; 102% in test [11]; 113% in [12]. For the same compound, the growth in test [13] is 102%; in [14], 86.3%; in [15], 93.8%; in [16], 72.9%; in test [17], 91.9%; in test [18], 98.6%. The growth in test [19] is 62.2%; in test [20], 93.5%.
Consider `COc1ccc(-c2nnc3n(C)c(=O)c4ccccc4n23)cc1O`, for which the growth in [1] was 22.9%; in test [2], 18.8%; in test [3] it was 9.51% (active); in test [4], 24.3%; in test [5] it was 15.1%; in test [6], 17.9%. The growth in test [7] is 19%; in [8] it was 14.2%; in test [9] it was 39.1%; in test [10] it was 50.9%; in test [11], 30.3%; in [12], 97.5%. The growth in [13] is 30.3%; in test [14], 52.7%; in [15] it was 51.4%; in test [16], 47.5%; in test [17], 35.2%; in test [18], 21.6%. Also, the results for the growth in [19] and in test [20] were 10.7% and 32.5%, respectively.
As for `COc1ccc(Nc2ncnc3ccc(-c4cncc(NS(C)(=O)=O)c4)cc23)cc1Cl`, the growth in test [1] was 63.3%; in test [2], 23.1%; in test [3] it was 26.7%; in test [4], 42.2%; in test [5], 12%; in test [6], 30%. Further, the growth in [7] was -60.5% (active); in test [8], 31.8%; in [9], 15.7%; in test [10], 42.4%; in test [11], -4.48% (active); in test [12] it was 67.3%. In addition, the growth in test [13] is 38%; in test [14], 50.1%; in [15] it was 18.2%; in test [16] it was 80.4%; in test [17], 79.8%; in test [18] it was 7.85% (active). Besides, the growth in [19] is 6.14% (active); in test [20], -27.6% (active).
On to `CC(C)(C)c1cc(C(C)(C)c2ccccc2)cc(Cc2cc(C(C)(C)c3ccccc3)cc(C(C)(C)C)c2O)c1O`, for which the growth was 95.8% in test [1]; 93.3% in test [2]; 94.5% in test [3]; 106% in test [4]; 94.3% in test [5]; 74.9% in test [6]. The growth in test [7] was 97.4%; in test [8], 92.3%; in test [9] it was 89.5%; in test [10], 106%; in [11], 72.1%; in test [12] it was 110%. Also, the growth is 95.7% in test [13]; 80.9% in test [14]; 98.1% in test [15]; 102% in test [16]; 104% in [17]; 125% in test [18]. Moreover, the growth is 66.1% in test [19] and 54.4% in test [20].
With `O=C(Nc1ncc(Cc2cccc(C(F)(F)F)c2)s1)c1ccc(-n2cnnn2)cc1`, the growth in test [1] was 38.7%; in test [2] it was 62%; in test [3] it was 83.4%; in test [4] it was 59.7%; in [5], 64.4%; in test [6], 54.1%. The growth is 37.8% in [7]; 19.8% in [8]; 46.6% in [9]; 52.7% in [10]; 89.4% in test [11]; 40.2% in [12]. Also, the growth in [13] was 79.9%; in [14], 48.3%; in test [15], 50.4%; in test [16], 32%; in [17] it was 30.1%; in [18], 54.7%. Also, the growth in [19] was 55.3%; in test [20] it was 39.4%.
With `COC(=O)c1nc(-c2ccc(C)cc2)oc1Sc1ccc(C)cc1`, the growth in test [1] was 86.8%; in [2], 102%; in test [3], 79.3%; in test [4], 101%; in test [5] it was 94.3%; in [6], 78.4%. The growth in test [7] was 105%; in [8] it was 76.9%; in test [9] it was 93.5%; in test [10], 106%; in test [11], 104%; in test [12], 105%. Besides, the growth is 96% in test [13]; 82.6% in test [14]; 106% in test [15]; 96.1% in [16]; 95% in test [17]; 130% in test [18]. Further, the growth in [19] is 86.9%; in test [20], 71.7%.
Turning to `Cc1ccc(-c2nc3nc(-c4ccccc4)nc(N4CCN(S(=O)(=O)c5ccccc5)CC4)c3o2)cc1`, the growth in test [1] is 103%; in test [2] it was 97.7%; in test [3] it was -17.2% (active); in test [4], 32.9%; in test [5] it was 78.9%; in test [6], 96.4%. Besides, the growth is 95% in test [7]; 101% in [8]; 96.7% in test [9]; 106% in test [10]; 76.9% in test [11]; 96.1% in [12]. For the same compound, the growth in [13] is 94.3%; in [14] it was 99.2%; in test [15], 79.1%; in test [16], 72%; in [17] it was 84%; in test [18] it was 99.3%. Further, the growth in test [19] is 108%; in test [20] it was 102%.
Consider `Cc1ccc(S(=O)(=O)OC[C@@]2(C)CC[C@]3(C)CC[C@]4(C)C(=C3C2)C=C[C@@H]2[C@@]3(C)CCCNC(C)(C)[C@@H]3CC[C@]24C)cc1`, for which the growth in test [1] is -74.5% (active); in [2], -69.2% (active); in test [3] it was 82.9%; in test [4] it was 47.8%; in [5] it was -95.9% (active); in [6], 43.5%. Further, the growth in test [7] was 76.5%; in test [8] it was 61.1%; in test [9], -99.2% (active); in [10] it was 96.7%; in test [11], 9.43% (active); in [12] it was 88.9%. In addition, the growth in [13] was 7.76% (active); in [14], 71.6%; in test [15] it was 68.6%; in [16] it was -46.6% (active); in test [17] it was 1.61% (active); in test [18], 104%. Moreover, the figures for the growth in test [19] and in test [20] were 0.849% (active) and -24.8% (active), respectively.
`c1cc(NCCCCN2CCOCC2)c2ccc3c(ccc4c(NCCN5CCOCC5)ccnc43)c2n1`: the growth in test [1] is 70.7%; in test [2], 83.1%; in test [3], 86.8%; in test [4], 68.2%; in test [5], 92.4%; in test [6], 57.2%. Further, the growth in test [7] is 98.7%; in test [8], 98.9%; in [9], 45.9%; in test [10] it was 94%; in test [11], 99.2%; in test [12], 94.8%. Moreover, the growth in test [13] was 64.8%; in [14], 64.7%; in test [15] it was 143%; in [16] it was 60.2%; in test [17], 64.2%; in test [18] it was 86.1%. The results for the growth in [19] and in test [20] were 36.9% and 43.2%, respectively.
For the compound `CC1(Cc2ccccc2)CC2=C(C(=O)O1)C(c1ccccc1)NC(=O)N2` (stereo not given), the growth was 106% in test [1]; 96.8% in test [2]; 79.3% in test [3]; 89.4% in [4]; 104% in test [5]; 92% in test [6]. For the same compound, the growth in test [7] is 95%; in [8], 91.5%; in test [9] it was 95.3%; in test [10], 116%; in test [11] it was 107%; in [12] it was 98.7%. The growth is 104% in [13]; 79.9% in [14]; 108% in [15]; 101% in test [16]; 95% in [17]; 117% in [18]. Further, the growth in test [19] is 91.1%; in test [20] it was 46.5%.
Take `Cc1ccc(-c2nc([P+](c3ccccc3)(c3ccccc3)c3ccccc3)c(Nc3ccccc3)o2)cc1`: the growth in [1] was 1.96% (active); in test [2] it was -2.08% (active); in [3], -31.6% (active); in test [4], 2.16% (active); in test [5], -16.2% (active); in test [6], 4.11% (active). Further, the growth in test [7] was -87.4% (active); in test [8], -25.8% (active); in [9] it was -8.29% (active); in [10], -42.3% (active); in [11] it was -58.8% (active); in [12] it was -2.84% (active). For the same compound, the growth in test [13] was 2.84% (active); in [14] it was -23.5% (active); in [15], 8.06% (active); in [16] it was -11.6% (active); in test [17] it was -27.8% (active); in test [18] it was -37.9% (active). Also, the growth was 0.282% (active) in test [19] and -9.22% (active) in test [20].
Take `CC(=O)N1N=C(c2ccc(Nc3nc(Nc4ccc(F)cc4)nc(Nc4ccc(F)cc4)n3)cc2)CC1c1ccccc1` (stereo not given): the growth is 89.3% in test [1]; 96.3% in test [2]; 80.1% in test [3]; 77.3% in [4]; 85.5% in [5]; 70% in test [6]. Also, the growth was 69.6% in [7]; 95.4% in [8]; 103% in [9]; 97.5% in test [10]; 59.9% in [11]; 105% in [12]. Besides, the growth in test [13] is 112%; in test [14], 80.2%; in test [15], 97.6%; in test [16] it was 84.6%; in test [17], 114%; in test [18], 85.5%. The growth in [19] was -14.7% (active); in test [20] it was 70.2%.
